# From PubChem BioAssay
# DUSP3 inh: VHR1 (DUSP3) phosphatase inhibition | P51452 | actives 0.7% (n = 50,000) | recombinant VHR phosphatase, colorimetric substrate read-out | AID 1992 | inhibition, % at 20 µM; in the data active = inhibition above about 60%
# Target sequence (P51452 whole entry, looked up): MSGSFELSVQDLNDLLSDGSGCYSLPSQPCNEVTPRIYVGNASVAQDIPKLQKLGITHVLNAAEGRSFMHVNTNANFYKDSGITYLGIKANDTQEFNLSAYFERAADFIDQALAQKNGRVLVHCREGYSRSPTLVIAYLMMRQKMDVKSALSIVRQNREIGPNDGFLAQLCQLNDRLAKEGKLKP
# The depositor's hits bear a star. This excerpt belongs to a sample that is enriched for hits.
SMILES,DUSP3 inh
CC1=C(C(=O)OC(C)C)C(c2ccc(F)c(Br)c2)CC(=O)N1 (stereo unspecified),118*
O=C(Nc1cccc2ccccc12)c1ccc(S(=O)(=O)N2CCOCC2)cc1,1
COC(=O)C1C2C(=O)N(c3ccc([N+](=O)[O-])cc3)C(=O)C12c1ccc(Cl)cc1 (stereo unspecified),102*
O=C(Nc1ccc(Cl)c(Cl)c1)C1C2/C=C\CCCCC21 (stereo unspecified),-14
CCC(C)NC(=O)CN(c1ccccc1)S(=O)(=O)c1ccccc1[N+](=O)[O-] (stereo unspecified),-7
CCCC1=NN2C(=N)/C(=C/c3ccc(OCc4ccccc4Cl)cc3)C(=O)N=C2S1,3
CCOc1cccc(/C=C2\SC(=O)N(c3ccccc3)C2=O)c1O,1
COc1cc(/C=C2\N=C(c3ccc(F)cc3)OC2=O)ccc1OC(=O)c1ccccc1Cl,3
CCOC(=O)c1c(NC(=O)/C=C/c2ccc(OC)c(OC)c2)sc2c1CC(C)(C)OC2,-21
Cc1cc2c(cc1C)CN(c1cccc(C(=O)NN)c1)C2,49
COc1ccc(N2Cc3ccc(C(=O)N/N=C\c4ccc(Br)cc4)cc3C2)cc1,-15
Cc1cc(=O)oc2cc(OCC(=O)Nc3sc4c(c3C(N)=O)CCC4)ccc12,78*
Cc1cccc(C)c1NC(=O)c1ccc2c(c1)OCCO2,-10
Clc1ccccc1CSc1nnnn1-c1ccccc1,-4
COC(=O)c1ccc(-n2c(C)cc(/C=C3\NC(=S)NC3=O)c2C)cc1,111*
CCOC(=O)c1c(-c2ccccc2)nn(-c2ccccc2)c1C,-16
O=C(O)CCN1C(=O)/C(=C/c2ccc(-c3ccc([N+](=O)[O-])cc3)o2)SC1=S,-6
COc1cc(/C=C2\C(=O)NC(=O)N(c3cccc(Br)c3)C2=O)cc(Cl)c1O,-18
O=C(Nc1ccccc1)Nc1nc(C(c2ccccc2)c2ccccc2)cs1,88*
COC(=O)c1ccc(/C=C2/SC(=S)N(CC(=O)O)C2=O)cc1,25
Cc1cc(=O)oc2cc(OCC(=O)c3ccc(Cl)cc3)c(Cl)cc12,5
COc1ccc(S(=O)(=O)N(CC(=O)N2CCCC2)Cc2ccccc2)cc1OC,-1
COc1ccccc1C=C1C(=O)NC(=S)N(c2ccccc2F)C1=O,9
CC(C)(C)c1ccc(S(=O)(=O)N/N=C/c2ccc3c(c2)OCO3)cc1,111*
O=C(Nc1ccccc1)Nc1nccs1,5
SMILES,DUSP3 inh
O=C(c1cnn2c1NC(c1cccs1)CC2C(F)(F)F)N1CCSCC1 (stereo unspecified),-34
COc1ccccc1NC(=O)c1c(NC(=O)C(C)(C)C)sc2c1CCCC2,-6
CC(C)C1=NN2C(=N)/C(=C/c3ccc(-c4cccc([N+](=O)[O-])c4)o3)C(=O)N=C2S1,16
O=C(O)c1ccccc1NC(=O)C12CC3CC(CC(C3)C1)C2,-2
O=C1NC(=S)N(c2cccc(Br)c2)C(=O)/C1=C/c1ccco1,89*
Cc1cccc(NC(=O)C(O)C(O)C(=O)Nc2cccc(C)c2)c1 (stereo unspecified),-9
CCn1c(CCCO)nc2ccccc21,-5
CCN(CC)C(=O)c1sc(NC(=O)COc2ccc3ccccc3c2)c(C(=O)OC(C)C)c1C,1
Cc1cc([N+](=O)[O-])ccc1-c1ccc(C(=O)Nc2ccc(O)c(-c3nc4ccccc4s3)c2)o1,14
CCN(CC)CCCCCOc1ccc(Cl)cc1,-16
Cc1ccc(S(=O)(=O)N2CCN(C(=O)c3cccc(F)c3)CC2)cc1,101*
CCOC(=O)c1c(NC(=O)CC2Nc3ccccc3NC2=O)sc2c1CCCC2 (stereo unspecified),15
Cc1ccc(C)n1-c1cccc2cccnc12,22
CC1=C(C(=O)OC(C)C)C(c2ccccc2Br)CC(=O)N1 (stereo unspecified),102*
O=C(O)c1cccc2c1NC(c1ccc([N+](=O)[O-])cc1)C1CC=CC21 (stereo unspecified),49
Clc1ccc(-c2nc(N3CCOCC3)c3ccccc3n2)c(Cl)c1,-5
O=C1C=C(NCc2ccc(F)cc2)CC(c2ccccc2)C1 (stereo unspecified),-1
Cc1ccc(C)c(-c2csc(N)c2C(=O)OC(C)C)c1,8
CCOc1ccc(Nc2nc(-c3sc(NC(=O)CC)nc3C)cs2)cc1,4
Oc1cccc(-n2c(O)c(/C=C3\C=Nc4ccccc43)sc2=S)c1,-11
O=C1CSC2=NCN(c3cccc(Cl)c3)CN12,1
Cc1cc(=O)[nH]c2cc(-c3ccccc3)nn12,97*
CCN(CC)C(=O)c1sc(NC(=O)c2cc(OC)cc(OC)c2)c(C(=O)OC)c1C,95*
Cc1no[n+]([O-])c1COc1ccccc1/C=C1\N=C(c2ccccc2)OC1=O,1
COc1ccc(-c2cc(=O)n3[nH]c(-c4ccccc4)cc3n2)cc1,1
SMILES,DUSP3 inh
O=C(Nc1ccccc1)Nc1nnc(C(c2ccccc2)c2ccccc2)s1,-18
O=C(Nc1ccc(I)cc1Cl)c1cccc(OCc2ccccc2)c1,2
C=CCc1cc(/C=C2\C(=O)NC(=S)N(c3cccc(Br)c3)C2=O)cc(OC)c1O,77*
CC(=O)NN1C(=O)/C(=C\c2ccc(F)cc2)SC1=S,-25
CCOc1ccc(N2C(=O)CC(N3CCC(C(N)=O)CC3)C2=O)cc1 (stereo unspecified),-21
O=C1CC(N(Cc2ccc3c(c2)OCO3)C(=S)Nc2ccccc2)C(=O)N1c1ccc(F)cc1 (stereo unspecified),-14
CCOc1ccccc1NC(=O)c1c(NC(=O)Cc2ccc(OC)cc2)sc2c1CCC(C)C2 (stereo unspecified),8
Oc1ccccc1C1=NOC(O)(C(F)(F)F)C1 (stereo unspecified),4
Cc1ccc(-c2csc(N)c2C(=O)OC(C)C)cc1,52
O=C(Nc1ccc(-c2nc3ccccc3s2)c(O)c1)c1ccc(-c2cccc([N+](=O)[O-])c2)o1,-13
CC1(C)OC(=O)C(=Cc2ccc(I)o2)C(=O)O1,87*
CCc1c(C)sc(NC(=O)C(C)Oc2cccc(Cl)c2)c1C(N)=O (stereo unspecified),11
CC1(C)c2ssc(=S)c2-c2ccccc2N1C(=O)CN1CCOCC1,97*
O=C(Nc1ccc(-c2nc3ccccc3s2)c(O)c1)c1cc2ccccc2o1,-7
Cc1nc2cc(-c3cccc(Cl)c3)nn2c(C)c1Cl,-23
c1ccc(Nc2nc(-c3ccccc3)[n+](-c3ccccc3)s2)cc1,97*
CCc1c(C)sc(NC(=O)c2cccnc2)c1C(N)=O,-1
N/C(Cc1cccc2ccccc12)=N\OC(=O)c1ccc(F)cc1,-16
CC1=C(C(=O)Nc2ccccc2)C(c2ccc(C)o2)NC(=S)N1 (stereo unspecified),11
O=C(COc1ccc(Cl)cc1Cl)Oc1ccccc1,84*
O=C1NC(=S)NC(=O)C1=Cc1ccc(-c2ccc(C(=O)O)cc2)o1,89*
CCC1CCc2c(sc(N)c2C#N)C1 (stereo unspecified),-16
CCCCOc1ccc(C(=O)NCc2cccc3ccccc23)cc1,8
COc1ccccc1NC(=O)CCN1C(=O)S/C(=C/c2ccc(OC)c(OC)c2)C1=O,-5
O=[N+]([O-])c1ccc(N2CCN(S(=O)(=O)c3ccccc3)CC2)cc1NCCOc1ccccc1,-8
COc1cc(C2NC(=O)NC(C)=C2C(=O)Nc2ccc(Br)cc2)cc(OC)c1OC (stereo unspecified),7
O=C(NN=C1CCCC1)c1cccnc1,-12
COc1ccc(C(NC(=O)c2ccco2)c2ccc(OC)cc2)cc1,-10
